# Source: PubChem BioAssay
# AID923: qHTS Assay for Allosteric/Competitive Inhibitors of Caspase-1: Spectroscopic Profiling in AFC Spectral Region. compound fluorescence, AFC spectral region (405/520 nm). Potency, µM (highest dose often 57.5 µM), most hits filed as activators. actives 1.1% (n = 75,000)
#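 Compound autofluorescence profiled at 405 nm ex/520 nm em during kinetic caspase 1 run (50 nM enzyme, 5 uM Ac-WEHD-AFC, HEPES pH 7.5, 10 mM DTT). Titration up to 57 uM; baseline from regression intercept, normalized to AFC standard curve.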
# A350 autofl: qHTS Assay for Spectroscopic Profiling in A350 Spectral Region; Compound autofluorescence, 340/450 nm, Alexa 350 dye-equivalents; stronger effect = higher value; max dye-equivalent concentration, M; actives 11% (n = 59,000); AID 590, 2007; in the data active = max dye-equivalent concentration above about 10 nM; inconclusive = mostly about 1.1 nM to 9.6 nM
# HSD17B inh: qHTS Assay for Inhibitors of HSD17B4, hydroxysteroid (17-beta) dehydrogenase 4; recombinant HSD17B10, NADH fluorescence kinetic; Potency, µM (top dose mostly 57.1 µM), hits mostly inhibitors; AID 893, 2007; actives 7.6% (n = 75,000);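 also: the protocol describes HADH2 (HSD17B10) and not the HSD17B4 of the title; nearly all actives have a fitted effect of over 70% in size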
#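 His-tagged E. coli-expressed HADH2 at 20 nM in 100 mM Tris-HCl pH 9.0 with 0.01 % Tween-20, preincubated 15 min with compound at room temperature. Reaction with 1 mM NAD+ and 90 uM beta-hydroxybutyryl coenzyme A; NADH fluorescence (360/450 nm) read kinetically over 4 min, last minus first point.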
# CRE Fsk mod: Cell signaling CRE-BLA (Fsk stim). CHO CRE-bla reporter (cAMP response element driving beta-lactamase), forskolin EC10, beta-lactamase ratio. Potency, µM (doses to about 38.2 µM), hits mostly activators. actives 2.5% (n = 71,000). AID 662, 2007; active = well fitted activation curve with a large enough effect in the signal ratio, with a control signal flat, not every such curve was filed as active; inconclusive = small, poorly fitted or top-dose-only effect, or effect the other way, or a change in a side signal; the % refers to the signal ratio
#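 Beta-lactamase reporter under a cAMP responsive element in CHO cells; compounds tested in titration series against EC10 NKH 477, 3 h at 37 °C. Read-out: CCF4 FRET ratio 460nm/530nm (excitation 405nm) giving %Activity, fitted to AC50.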
# HADH2 inh: qHTS Assay for Inhibitors of HADH2 (Hydroxyacyl-Coenzyme A Dehydrogenase, Type II); 3-hydroxyacyl-CoA dehydrogenase type-2 (Homo sapiens), Q99714; recombinant HADH2, NADH fluorescence, beta-hydroxybutyryl-CoA; Potency, µM (doses to about 57.1 µM), actives largely listed as inhibitors; actives 3.4% (n = 73,000); AID 886, 2007; also: nearly all actives have a fitted effect of over 60% in size
# Target sequence (Q99714 whole entry, looked up, one chain of several): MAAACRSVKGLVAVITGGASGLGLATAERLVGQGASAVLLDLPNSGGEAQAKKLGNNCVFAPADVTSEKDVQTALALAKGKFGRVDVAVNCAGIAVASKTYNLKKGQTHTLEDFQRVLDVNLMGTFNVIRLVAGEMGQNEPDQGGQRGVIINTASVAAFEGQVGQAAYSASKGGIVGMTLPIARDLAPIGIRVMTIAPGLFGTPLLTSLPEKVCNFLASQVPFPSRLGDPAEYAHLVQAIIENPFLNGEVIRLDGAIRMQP
#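 Buffer 100 mM Tris-HCl pH 9.0/0.01% Tween-20; HADH2 20 nM; NAD+ 1 mM; beta-hydroxybutyryl-CoA 90 uM (all final). 15 min cpd preincubation, RT.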
# 4MU fluor: qHTS Assay for Spectroscopic Profiling in 4-MU Spectral Region. compound autofluorescence, 340/450 nm, 4-MU equivalents; stronger effect = higher value. max dye-equivalent concentration, M. actives 11% (n = 59,000); in the data active = max dye-equivalent concentration above about 10 nM; inconclusive = mostly about 1.1 nM to 9.6 nM
#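 Compounds in 100 mM Tris, pH 8.0, incubated 15 min at room temperature, then fluorescence read at 340 nm excitation/450 nm emission. Signal converted to 4-MU dye-equivalent concentration using an on-plate six-point 4-MU standard curve.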
# Numbers stand for hits; 0 = inactive; ? = inconclusive; - = not tested or not shown; ! = not active in a repeat; [ ] = remark or other dose. Most compounds without a hit are left out; they make up all but 14% or so of the library. Unless noted, calls follow the shape of the dose curve; as a rule, active = well fitted curve in the direction sought with a large enough effect; inconclusive = small, poorly fitted or top-dose-only effect, or another doubt; inactive = no such curve, though single readings can be large; an effect the other way counts as inactive or inconclusive.
SMILES,AID923,A350 autofl,HSD17B inh,CRE Fsk mod,HADH2 inh,4MU fluor
Cc1ccc(NC(=O)CC2Nc3ccccc3NC2=O)cc1Cl (stereo unspecified),0,-,0,?,0,-
COc1ccccc1-c1cc(C(=O)Nc2c(F)cc(F)cc2Br)no1,0,0,0,0,?,0
CCOCC(=O)Nc1cc(C(=O)OC)ccc1C(=O)OC,0,1.21e-07M,31.6µM,0,0,1.11e-07M
c1ccc2n[nH]nc2c1,0,-,0,0,0,-
CCc1c(C)nc(N)nc1OCC(F)(F)C(F)F,0,-,0,0,0,-
CCOc1ccc(C2C3=C(CCCC3=O)Nc3nc(C(F)(F)F)nn32)cc1OC (stereo unspecified),0,6.8e-08M,25µM,0,?,7.5e-08M
COC(=O)COc1ccc2c(=O)c(Oc3ccccc3)c(C)oc2c1,0,-,0,0,0,-
COc1cc(-c2nnc3sc(Cc4ccccc4)nn23)cc(OC)c1OC,0,?,0,10µM,?,0
CC(C)Cn1c(=O)c(C(=O)NCc2ccccn2)c(O)c2ccccc21,0,0,0,?,0,0
Fc1cccc(CN2CCCCCCC2)c1,0,?,0,0,0,?
c1ccc(CNc2ncnc3c2cnn3-c2ccccc2)cc1,0,0,?,?,?,0
COCCNc1ncnc2ccc(-c3cccc(NS(C)(=O)=O)c3)cc12,0,0,0,?,0,0
COc1cccc(-c2cc(NCc3ccccc3)ncn2)c1,0,0,32µM,?,0,0
CC(C)(N=NC(C)(C)C1=NCCN1)C1=NCCN1,0[11.5 µM],0,0[11.4 µM],0[7.6 µM],0[11.4 µM],0
COc1ccccc1CNc1cc(-c2ccccc2OC)ncn1,0,0,25µM,?,0,0
Cc1ccc(-n2cnnn2)c(S(=O)(=O)N2CCOCC2)c1,0,0,0,0,0,0
O=C(/C=C/c1ccc(O)cc1)c1ccc(O)cc1O,0[11.5 µM],-,0[11.4 µM],-,0[11.4 µM],-
COc1ccc(Cc2nn3c(-c4cc(OC)c(OC)c(OC)c4)nnc3s2)cc1,0,0,0,5µM,7.9µM,0
Cc1cc(C)c2[nH]c(=O)c(CN(C(=O)C3CCCO3)C3CCCC3)cc2c1 (stereo unspecified),0,0,0,0,0,0
Cc1ccc(C)c(OCC(=O)Nc2cc(C)on2)c1,0,-,0,0,0,-
COCCCNc1ccnc2c(Cl)cccc12,0,?,32µM,?,0,?
Cc1cccc(-n2ncc3c(NCc4cccs4)ncnc32)c1,0,0,31.6µM,?,0,0
O=C(Nc1ccccc1N1CCN(c2ccc(F)cc2)CC1)c1ccccc1,0,0,0,0,0,0
Cc1cc(C)n(-c2nc(NC(C)C)nc(NC(C)C)n2)n1,0,0,0,0,0,0
O=c1c2c(nc3c(-c4cccc5ccccc45)c[nH]n13)CCC2,0,1.5e-08M,32µM,0,?,1.5e-08M
SMILES,AID923,A350 autofl,HSD17B inh,CRE Fsk mod,HADH2 inh,4MU fluor
CC1(C)Cc2c(c(N3CCCC3)nc3sc4c(N5CCN(CCO)CC5)ncnc4c23)CO1,0,0,0,0,0,0
CCSc1nc2n(n1)C(c1cccc(F)c1)C1=C(CCCC1=O)N2 (stereo unspecified),0,7.7e-08M,?,0,?,6.3e-08M
COc1cc(O)c(C(=O)/C=C/c2ccc(O)c(OC)c2)c(OC)c1,0,-,0,-,-,-
CCNC(=O)NC(=O)COC(=O)c1ccccc1SCC(=O)NC(=O)NCC,0,5e-07M,25µM,?,32µM,3.7e-07M
O=C(c1cccc(F)c1)N1CCC2(CCN(Cc3nccs3)CC2)CC1,0,0,0,0,0,0
Cc1ccc(-n2ncc3c(NCCCOC(C)C)ncnc32)c(C)c1,-,3.22e-08M,-,-,-,3.19e-08M
COc1ccc2cc(C#N)c(SCC(=O)N3CCCC3)nc2c1,0,1.1e-07M,25µM,0,0,9.7e-08M
Cc1nn(-c2ccccc2)c2sc(-c3n[nH]c(=S)o3)cc12,0,2.3e-07M,15.8µM,5.01µM,20µM,2.14e-07M
CCOc1ccc(-c2noc(-c3cccnc3)n2)cc1OC,0,0,0,?,0,0
CCOC(=O)c1c(NC(=O)CN2CCCCC2)sc2c1CCCC2O (stereo unspecified),0,-,0,10µM,0,-
COc1cccc(C(=O)NCC(=O)N2CCC(C)CC2)c1,0,1.1e-08M,0,0,0,?
O=c1c2cc(Cl)ccc2nc2ccc(N3CCCC3)nn12,0,3.8e-08M,?,0,0,4e-08M
C=C(C)COc1ccc2c(C)c(CC(=O)OC)c(=O)oc2c1C,0,3.6e-08M,25µM,?,?,2.9e-08M
CCc1c(C)nc2ncnn2c1N1CCCC(C(=O)NCc2ccc3c(c2)OCO3)C1 (stereo unspecified),0,0,0,?,0,0
Cn1c(=O)n(C)c2cc(CN3C(=O)OC(C)(C)C3(C)O)ccc21 (stereo unspecified),0,-,0,0,0,-
CCOC(=O)c1c(C2COc3ccccc3O2)csc1NC(=O)c1ccco1 (stereo unspecified),0,3.39e-08M,5.01µM,2µM,3.16µM,3.56e-08M
O=C1c2sc3nc4c(c(=O)n3c2C(=O)N1c1ccccc1)CCC4,0,?,0,0,?,?
Cc1oc(-c2ccc(Cl)cc2)cc1-c1nn2c(-c3ccoc3C)nnc2s1,0,0,13µM,0,32µM,0
CN(C1CCCCC1)S(=O)(=O)c1ccccc1,0,0,0,0,0,0
CCOc1nc(C)ccc1-c1noc(-c2ccccc2OC)n1,0,0,?,?,0,0
Cc1cc(C)n(-c2nc(NCCCO)c3c4c(sc3n2)CCCC4)n1,0,5.2e-07M,25µM,2µM,0,3.7e-07M
Cc1nc2nc(SCC(=O)N3CCOCC3)nn2c(C)c1Cc1ccccc1,0,0,0,0,0,0
CCCCNC(=O)C(c1ccc(OCC(=O)OC)c(C(=O)OC)c1)N(Cc1ccccc1)C(=O)CCCCCN1C(=O)NC(c2ccc(-c3ccccc3)cc2)C(C(=O)OCc2ccccc2)=C1C (stereo unspecified),0,-,0,0,0,-
COc1ccc(S(=O)(=O)N(C)c2c(C)n(C)n(-c3ccccc3)c2=O)cc1OC,0,-,0,0,0,-
O=C1Nc2ccccc2C12OCC1(CO2)COC2(OC1)C(=O)Nc1ccccc12 (stereo unspecified),0,0,0,0,0,0
CCOc1ccc(N2C(=O)NC(Cc3c[nH]c4ccccc34)C2=O)cc1 (stereo unspecified),0,0,0,0,0,0
C/C(=C\c1ccco1)C1C(C#N)=C(N)OC2=C1C(=O)CC(C)(C)C2 (stereo unspecified),0,2.3e-08M,0,0,0,1.8e-08M
